This is an account of results in PubChem BioAssay AID2685 (National Center for Advancing Translational Sciences (NCATS), 2010).

About 2,100 (0.66%) of roughly 320,000 compounds were called active. Another 53% or so got no clear call; they are omitted. Calls follow the shape of the dose curve; as a rule, active = well fitted inhibition curve with a large enough effect in the signal ratio, with a control signal flat (not every such curve was filed as active); inconclusive = small, poorly fitted or top-dose-only effect, or effect the other way, or a change in a side signal; inactive = flat fitted curve, though single readings scatter; the % refers to the signal ratio. Shown is part of a subset that was picked to be rich in actives.
Potency is read from the fitted curve at half-maximal effect.

This assay is described as follows: qHTS Assay for Lipid Storage Modulators in Drosophila S3 Cells.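 As to cell number change: cells counted by Cell Tracker Red CMTPX staining in the red channel.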 As to lipid storage change, negative = inhibition: % is scaled to controls: 0 for no effect and ±100 for the full control effect. The following applies: BODIPY lipid droplet fluorescence, 18-24 h, cells fed with added oleic acid; cell number change: measured here: cell count max response; series mostly up to 46.1 µM; lipid storage change, negative = inhibition: at the top concentration. Put shortly:
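Drosophila S3 cells loaded with oleic acid (400 uM, as added) and compounds at several concentrations; lipid droplets imaged by 488-nm laser-scanning cytometry, 500–530 nm intensity and object ratio to cell channel. Percent activity normalized to 20 uM Triacsin C.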
(In qHTS, concentration-response curves come from the screen itself.)
For the molecule `CN(C)C(=O)Nc1cnc2ccccc2c1`, the “lipid storage change, negative = inhibition” value was 8.36% (inactive) and the cell number change was determined as 12.4%.
`Cc1ccc(C)c(NC(=O)CSc2nc(C)cc(C)c2C#N)c1`: the “lipid storage change, negative = inhibition” value is 11.2% (inactive) and the cell number change turned out to be -1.26%.
In the case of `CCc1cccc(NC(=O)c2sc3nc4n(c(=O)c3c2C)CCC4)c1`, the Potency is 5.8 µM (active) and the cell number change was -22.1%.
Consider `CCOc1ccc(NC(=O)CCC(=O)NNC(=O)c2ccco2)cc1`, for which the “lipid storage change, negative = inhibition” value is 18.2% (inactive).
Consider `COc1cc(C=O)ccc1OCC(=O)Nc1ccccc1N1CCOCC1`, for which the Potency is 2.59 µM (active) and the cell number change was -24.3%.
Turning to `Cc1cccc(N2C(=O)CC(N(C(=O)c3ccco3)c3cccc(C)c3)C2=O)c1` (stereo not given), the “lipid storage change, negative = inhibition” value was -2.05% (inactive) and the cell number change was 1.21%.
As to `CCOC(=O)C1CCN(C(=O)CC(NS(=O)(=O)c2ccc(OC)cc2)C(C)C)CC1` (stereo not given), the “lipid storage change, negative = inhibition” value is 8% (inactive) and the cell number change is 5.69%.
Take `O=C(COc1nsnc1N1CCOCC1)N1CCOCC1`: the “lipid storage change, negative = inhibition” value was -15% (inactive) and the cell number change was found to be -23.3%.
Regarding `Nc1[nH][nH]c(=O)c1N=Nc1cccc(Cl)c1`, the “lipid storage change, negative = inhibition” value is 26.5% (inactive) and the cell number change came to 1.25%.
`CCOC(=O)N1CCc2c(sc3nc(SC(C)C)n(N)c(=O)c23)C1`: the “lipid storage change, negative = inhibition” value is -13.4% (inactive) and the cell number change was -1.6%.
As to `Cc1ccc(C(=O)Nc2ccc(C(=O)N3CCCCC3)cc2)o1`, the “lipid storage change, negative = inhibition” value was 19.2% (inactive).
Take `CC(C)CCNC(=O)c1cccc(Cl)c1`: the outcome was inactive and the cell number change came out at 19.2%.
Consider `COc1ccccc1-c1nn(-c2ccccc2)cc1C(=O)N1CCc2ccccc2C1`, for which the Potency was 2.06 µM (active) and the cell number change amounted to -17.2%.
As for `OCCC1CN(Cc2cc3c(cc2Cl)OCO3)CCN1C1CCCCC1` (stereo not given), the “lipid storage change, negative = inhibition” value was 18% (inactive) and the cell number change was 2.14%.
The like results for `N=c1oc2ccccc2cc1C(=O)Nc1ccc(F)cc1` were, in that order, 1.4% (inactive) and 0.805%.
Turning to `CCOc1ccc2c(c1)C(C)=CC(C)(C)N2S(=O)(=O)c1ccc(NC(C)=O)cc1`, the Potency is 7.31 µM (active) and the cell number change stood at -18.1%.
For `N#C/C(=C/c1ccc(-c2ccccc2)o1)c1nc(-c2cccs2)cs1`, the Potency was 5.8 µM (active) and the cell number change was found to be 20.9%.
In the case of `CCCCn1c(CCNC(=O)c2ccco2)nc2ccccc21`, the “lipid storage change, negative = inhibition” value is -21.9% (inactive) and the cell number change is 8.05%.
In the case of `O=C(NC1CCCCC1)C1Cc2ccccc2CN1S(=O)(=O)c1ccc(F)cc1` (stereo not given), the “lipid storage change, negative = inhibition” value is -0.186% (inactive) and the cell number change came out at -3.73%.
As to `Cc1ccc(N(C(=O)CCC(=O)Nc2cc(C)on2)C(C(=O)NC2CCCC2)c2ccccc2)cc1` (stereo not given), the call was inactive and the cell number change was -13.1%.
Regarding `O=C(c1ccncc1)N1CCN(C2CCCCC2)CC1`, the “lipid storage change, negative = inhibition” value was -5.89% (inactive) and the cell number change was 9.31%.
In the case of `CC(NC(=O)c1ccco1)c1nc(-c2ccc(Cl)cc2)no1` (stereo not given), the result was inactive.
`O=C(CSc1nnc([C@@H]2CCCN2)o1)c1ccc(Cl)cc1`: the “lipid storage change, negative = inhibition” value is 14.1% (inactive) and the cell number change is 3.48%.
On to `Oc1ccc(C[C@H]2CNCCN2CC2(c3ccccc3)CC2)cc1`, for which the “lipid storage change, negative = inhibition” value was -18.7% (inactive) and the cell number change worked out at 19.8%.
`c1ccc(-c2csc3ncnc(NCC4COc5ccccc5O4)c23)cc1` (stereo not given): the Potency is 1.84 µM (active) and the cell number change was -33.8%.
As to `COc1ccc(CC(=O)Nc2nc(-c3ccc(F)c(F)c3)cs2)cc1`, the result was inactive and the cell number change is 17.2%.
Take `CCn1c(=O)c(=O)[nH]c2c(=O)oc3ccc(S(=O)(=O)Nc4ccccc4)cc3c21`: the Potency was 13 µM (active) and the cell number change was -26.4%.
For the molecule `CC(NS(=O)(=O)c1ccc(OCC(=O)NCc2cccnc2)cc1)c1ccccc1` (stereo not given), the Potency is 0.651 µM (active) and the cell number change was -6.31%.
As to `Cn1c(-c2ccc(F)cc2)cnc1NCc1ccc(F)cc1F`, the “lipid storage change, negative = inhibition” value is -14.7% (inactive) and the cell number change is 25.6%.
Taken in the same sequence, the figures for `CCOC(=O)C1=C(C)NC2=C(C(=O)c3ccccc32)C1c1ccc([N+](=O)[O-])o1` (stereo not given) were 0.158% (inactive) and 12.6%.
`CC(C)N(Cc1ccccc1)S(=O)(=O)c1cccs1`: the outcome was inactive.
Take `COc1ccc(C)cc1NC(=O)CCCN1C(=S)NC(C)(C)CC1C` (stereo not given): the “lipid storage change, negative = inhibition” value was 17.4% (inactive) and the cell number change stood at -1.97%.
As for `Oc1ccccc1C1=NN(c2ccccc2)C(c2ccccc2)C1` (stereo not given), the Potency was 1.64 µM (active) and the cell number change was 0.901%.
On to `O=C(NC1=NCCS1)c1cccc(NC(=O)c2ccco2)c1`, for which the result was inactive.
`COc1nc(OC)nc(N2CCC(C(=O)Nc3cccc4ccccc34)CC2)n1`: the “lipid storage change, negative = inhibition” value is 14.5% (inactive) and the cell number change is -0.422%.
Take `CCN(CC)CCC(c1ccc(N(C)C)cc1)c1c(OC)cc(OC)c2c(-c3ccccc3)cc(=O)oc12` (stereo not given): the “lipid storage change, negative = inhibition” value was 6.17% (inactive) and the cell number change was -6.71%.
The like results for `CCCC(C(=O)NCCC(C)C)N(Cc1ccc(F)cc1)C(=O)c1snc(C(N)=O)c1N` (stereo not given) were, in that order, 3.86% (inactive) and -7.77%.
For `O=C(c1ccccc1)c1ccc(COC(=O)c2cnccn2)cc1`, the call was inactive.
As for `Nc1nc(-c2ccccc2)nn1C(=O)c1ccco1`, the “lipid storage change, negative = inhibition” value is -0.905% (inactive) and the cell number change was -9.73%.
Consider `CCS(=O)(=O)c1ccc2c(c1)NC(=O)C(CCO)O2` (stereo not given), for which the “lipid storage change, negative = inhibition” value is -3.89% (inactive) and the cell number change is 7.6%.
`COc1cccc(OCc2cc(C(=O)N3CCC(c4ccncc4)CC3)no2)c1`: the Potency is 4.11 µM (active).
With `CCOc1ccc(NC(=O)c2ccco2)cc1S(=O)(=O)N1CCCC1`, the “lipid storage change, negative = inhibition” value is 19.1% (inactive) and the cell number change was 3.85%.
In the case of `C#CCNC(=O)C1=C[C@@H](c2coc3ccccc3c2=O)C[C@@H](OCCCCO)O1`, the “lipid storage change, negative = inhibition” value is -3.82% (inactive) and the cell number change was 6.85%.
Taken in the same sequence, the figures for `COc1cccc(CN2CCSCC2)c1OC` were 2.57% (inactive) and 10.1%.
With `CCOC(=O)N1CCN(C(=O)CCCn2c(=S)[nH]c3ccsc3c2=O)CC1`, the outcome was inactive and the cell number change is -21.6%.
Consider `COc1ccc(Nc2c3c(nc4ccc(C)cc24)CCC3)cc1`, for which the Potency is 20.6 µM (active) and the cell number change is 0.901%.
For the molecule `CC(C)NC(=O)CN(Cc1ccc2c(c1)OCO2)C(=O)CCC(=O)Nc1ccccn1`, the Potency was 18.4 µM (active) and the cell number change came to 0.42%.
With `Cc1c(NC(=O)C2(c3ccccc3)CCOCC2)c(=O)n(-c2ccccc2)n1C`, the “lipid storage change, negative = inhibition” value is -12.2% (inactive) and the cell number change was -18.3%.
Consider `Cc1nc2nc(NC(=O)c3ccco3)nn2c(C)c1Cl`, for which the “lipid storage change, negative = inhibition” value is 6.53% (inactive) and the cell number change was 16.3%.
Take `CCS(=O)(=O)c1nc(S(=O)(=O)c2ccc(C)cc2)c(NCCN2CCOCC2)s1`: the “lipid storage change, negative = inhibition” value was -20.7% (inactive).
As for `CCCOC(=O)c1ccc(NC(=O)C2C3CCC(C3)C2C(=O)O)cc1` (stereo not given), the “lipid storage change, negative = inhibition” value was 13.5% (inactive) and the cell number change stood at 2.97%.
Consider `COc1ccc(OC)c(CNC(=O)C2CCC(=O)N(CCCN3CCCC3=O)C2)c1` (stereo not given), for which the molecule was called inactive and the cell number change amounted to 15.9%.
In the case of `COC(CNC(=O)c1ccc(CS(=O)(=O)c2ccc(C)cc2)o1)OC`, the result was inactive and the cell number change is 23.5%.
For the molecule `COc1ccc(C2CC3(CC(C)(C)NC(=S)N3)Oc3cc(O)cc(C)c32)cc1` (stereo not given), the “lipid storage change, negative = inhibition” value is 22% (inactive) and the cell number change is -1.84%.
